Most compounds without a hit are left out; they make up all but 6% or so of the library.
DNA Pol III inh = DNA polymerase III holoenzyme inhibition. reconstituted DNA polymerase III holoenzyme replication, biochemical. Potency, µM (series often up to 57.1 µM). 0.25% of 71,000 active
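Reconstituted *E. coli* holoenzyme (0.35 nM Pol III, 1 nM beta, 154 nM SSB, 2 nM primase) was preincubated with compound for 15 min at RT. Synthesis on 1.4 nM ssM13Gori ran 35 min, then was stopped with PicoGreen/EDTA and read as dsDNA fluorescence.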
Tau filament bind = tau filament binding; recombinant tau filaments, thioflavin S fluorescence, 15 h; filaments grown with octadecylsulfate alongside compound; 2% of 71,000 active; Potency, µM (series often up to 57.1 µM); P10636;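 further: actives lower thioflavin S fluorescence by blocking filaments or displacing dye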
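Thioflavine S fluorescence (ex 450, em 510 nm) reports filaments formed from 1 uM human tau plus 30 uM ODS over 15 h at 37 C (10 mM HEPES pH 7.4, 100 mM NaCl, 5 mM DTT); compounds displacing dye or blocking filaments lower signal.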
FLuc inh = inhibitors of firefly luciferase | 2.2% of 72,000 active | AID 411 | purified firefly luciferase, luminescence, 8 min | Potency, µM (series often up to 57.1 µM), most hits filed as inhibitors | P08659; further: nearly all actives have a fitted effect of over 40% in size
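Substrate buffer containing 10 uM ATP (pH 7.2 imidazole, Mg2+, KCl, detergent, BSA) is dispensed, compound pinned in, then luciferase/luciferin detector mix added. After 8 min at ambient temperature, light output is measured.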
Bst PK mod = modulators of Bacillus stearothermophilus pyruvate kinase; purified pyruvate kinase, luminescence ATP production; ribose 5-phosphate activator present at AC10; Potency, µM; 1.2% of 51,000 active; in the data active means potency below about 11 µM; inconclusive means mostly about 12 µM to 25 µM;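 the screen sought inhibitors and activators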
15-hLO inh = blocks human 15-lipoxygenase activity; AID 887; P16050; purified 15hLO-1, xylenol orange hydroperoxide absorbance; Potency, µM (highest dose often 57.1 µM), actives largely listed as inhibitors; 1.4% of 74,000 active; further: nearly all actives have a fitted effect of over 55% in size
Target sequence (P16050 whole entry, looked up): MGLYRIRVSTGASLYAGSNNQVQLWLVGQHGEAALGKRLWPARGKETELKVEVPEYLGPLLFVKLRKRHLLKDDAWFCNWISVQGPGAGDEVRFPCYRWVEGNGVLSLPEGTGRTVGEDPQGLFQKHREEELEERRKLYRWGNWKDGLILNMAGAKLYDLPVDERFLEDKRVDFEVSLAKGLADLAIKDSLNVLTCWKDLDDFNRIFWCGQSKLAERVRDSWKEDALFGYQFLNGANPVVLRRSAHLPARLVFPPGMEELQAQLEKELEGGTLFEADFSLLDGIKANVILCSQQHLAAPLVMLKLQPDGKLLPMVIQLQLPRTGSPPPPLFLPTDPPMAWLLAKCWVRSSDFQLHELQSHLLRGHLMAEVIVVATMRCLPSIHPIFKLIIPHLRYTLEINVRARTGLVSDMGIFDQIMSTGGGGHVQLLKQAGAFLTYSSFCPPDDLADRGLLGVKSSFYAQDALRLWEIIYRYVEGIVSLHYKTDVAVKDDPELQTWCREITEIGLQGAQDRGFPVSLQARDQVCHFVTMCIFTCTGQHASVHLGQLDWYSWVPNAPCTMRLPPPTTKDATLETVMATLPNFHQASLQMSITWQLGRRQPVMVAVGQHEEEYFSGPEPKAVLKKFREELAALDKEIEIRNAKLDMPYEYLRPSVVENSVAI
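Inhibition is scored from a chromogenic endpoint. After 15 min enzyme-compound contact, arachidonic acid (50 uM final) reacts 6 min with 40 nM 15hLO-1 at room temperature, then Fe-XO reagent is added for 30 min and absorbance ratio recorded.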
ERK AVP block = vasopressin-driven ERK pathway inhibition; HEK293-V1b, vasopressin-stimulated pERK AlphaScreen; Potency, µM (top dose mostly 57.5 µM), hits mostly inhibitors; 0.99% of 72,000 active; further: nearly all actives have a fitted effect of over 55% in size
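V1b-HEK293 cells; cpd 30 min 37C; 25 nM vasopressin 5 min; lyse 10 min; AlphaScreen beads 5 hr RT. Normalized to DMSO basal and 25 nM vasopressin; AC50 by Hill fit.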
Each line names hits and unclear results; the compound was inactive in the other large screens. Unless noted, the call rests on the fitted dose curve; in most records, active means well fitted curve in the direction sought with a large enough effect; inconclusive means small, poorly fitted or top-dose-only effect, or another doubt; inactive means no such curve, though single readings can be large; an effect the other way counts as inactive or inconclusive.

Cc1c(C(=O)NCCC2=CCCCC2)oc2ccc(S(=O)(=O)N3CCOCC3)cc12	15-hLO inh 16µM, ERK AVP block inconclusive
O=c1ccsn1Cc1ccccc1	FLuc inh 20µM, 15-hLO inh inconclusive
O=C(Nc1ccc(CN2CCOCC2)cc1)c1ccc(-c2ccc(Br)cc2)o1	Bst PK mod 7.1, ERK AVP block 32µM
Nc1ccc(S(=O)(=O)O)cc1	none (no result: FLuc inh, Bst PK mod)
COc1ccc(N2CSC3=C(C#N)C(c4cc(OC)ccc4OC)CC(=O)N3C2)c(OC)c1 (configuration not stated)	Tau filament bind 25µM, 15-hLO inh inconclusive (no result: Bst PK mod)
Cc1c2oc3c(C)ccc(C(=O)N[C@@H]4C(=O)N[C@@H](C(C)C)C(=O)N5CCC[C@@H]5C(=O)N(C)CC(=O)N(C)[C@@H](C(C)C)C(=O)O[C@H]4C)c3nc-2c(C(=O)N[C@@H]2C(=O)N[C@@H](C(C)C)C(=O)N3CCC[C@@H]3C(=O)N(C)CC(=O)N(C)[C@@H](C(C)C)C(=O)O[C@H]2C)c(N)c1=O	DNA Pol III inh 0.13µM, Tau filament bind inconclusive, 15-hLO inh inconclusive (no result: Bst PK mod)
C/C(CCN1CCc2nc(-c3ccccc3)c(-c3ccccc3)cc2C1)=N\OC[C@@H](O)COCc1ccco1	none (no result: DNA Pol III inh, Tau filament bind, Bst PK mod)
CC(=O)CCc1oc2ccc(NC(C)=O)cc2c1-c1ccc(C)o1	FLuc inh inconclusive, 15-hLO inh 16µM, ERK AVP block 32µM
COc1cccc2[nH]c3c(N4CCCC(C)C4)ncnc3c12 (configuration not stated)	FLuc inh 12.6µM, 15-hLO inh inconclusive, ERK AVP block inconclusive (no result: Bst PK mod)
CCN1CCN(c2ccc(NC(=O)Cc3ccccc3)cc2)CC1	none
O=S(=O)(Nc1cccc(-c2cn3ccsc3n2)c1)c1ccc(F)cc1	DNA Pol III inh inconclusive, 15-hLO inh inconclusive, ERK AVP block 20µM
COc1ncc2nc(-c3cccs3)c(=O)n(-c3ccccc3)c2n1	none (no result: Bst PK mod)
CN1CCc2c(sc3c2C(=O)NC(/C=C/c2ccco2)N3)C1 (configuration not stated)	15-hLO inh inconclusive, ERK AVP block 15.8µM (no result: Bst PK mod)
CCOc1cc(C2C(C#N)=C(N)SC(N)=C2C#N)ccc1OCCN1CCOCC1	15-hLO inh inconclusive
CCn1nnc(NC(=O)c2cccnc2)n1	15-hLO inh inconclusive
ClC1=C(Cl)C(Cl)(Cl)C(Cl)=C1Cl	none (no result: FLuc inh, Bst PK mod)
COc1ccc(CCNC(=O)C2CCC(CNc3c(N4CCCC4)c(=O)c3=O)CC2)cc1OC (configuration not stated)	none (no result: DNA Pol III inh, Tau filament bind, FLuc inh, Bst PK mod, ERK AVP block)
Cc1ccc([N+](=O)[O-])c(N)c1	none (no result: FLuc inh, Bst PK mod)
Cc1ccccc1N1C(=O)c2cc(S(N)(=O)=O)c(Cl)cc2N[C@H]1C	none (no result: Bst PK mod)
N[C@@H](Cc1cc(-c2ccc(Cl)cc2Cl)cc(CP(=O)(O)O)c1O)C(=O)O	DNA Pol III inh 31.6µM, Tau filament bind 39.8µM, 15-hLO inh 12.6µM, ERK AVP block inconclusive (no result: Bst PK mod)
CCN(CC)C(=O)c1sc2nc(-c3ccc(OC)cc3)cn2c1C	FLuc inh 12.6µM
Cc1c(C(=O)N2CCc3ccccc3C2)sc2nc(-c3ccccc3)cn12	none
C[N+]1(NCC[N@@+]2(C)CCc3ccccc3C2)CCCCC1	none (no result: Bst PK mod)
N[C@@H](Cc1c[nH]c2ccc(O)cc12)C(=O)O	15-hLO inh inconclusive (no result: Bst PK mod)
c1csc(-c2nnc3ccccn23)c1	Bst PK mod 6.99
O=C(Nc1ccc(-c2cn3ccsc3n2)cc1)C1CC1	FLuc inh 6.31µM, Bst PK mod 4.93
Cc1ccc(C=Nc2ccc(N(C)C)cc2)o1	Tau filament bind inconclusive, FLuc inh 3.16µM, 15-hLO inh inconclusive, ERK AVP block inconclusive (no result: Bst PK mod)
O=C(CN1CCOc2ccccc21)NC1CCN(Cc2ccccc2)CC1	Tau filament bind 12.6µM (no result: Bst PK mod)
Cc1cc(C(=O)COC(=O)c2n[nH]c3ccccc23)c(C)n1C	FLuc inh 13µM, Bst PK mod inconclusive, ERK AVP block inconclusive
O=C1NC(=O)c2cc([N+](=O)[O-])ccc21	none (no result: FLuc inh, Bst PK mod)
O=C(O)CCN1Cc2ccccc2C1=O	15-hLO inh 20µM
COc1cc(NC(=O)CC(C)C)ccc1NC(=O)c1ccco1	FLuc inh 16µM (no result: Bst PK mod)
Cc1ccc(C(=O)NC2CCCCCC2)cc1N1CCCC1=O	none
CC(=O)OCC(=O)[C@]12OC(C)(C)O[C@@H]1C[C@H]1[C@H]3CC=C4C[C@@H](O)CC[C@]4(C)[C@H]3CC[C@]12C	none (no result: Bst PK mod)
c1ccc2c3c([nH]c2c1)-c1[nH]ncc1CC3	Bst PK mod 3.14
Cc1ccc(OCC(=O)Nc2cccc(O)c2)cc1C	FLuc inh 16µM (no result: Bst PK mod)
COC(=O)[C@@H]1C[C@H]1[C@@H](NC(=O)OCc1ccccc1)c1ccccc1	none (no result: FLuc inh, Bst PK mod, 15-hLO inh, ERK AVP block)
c1cn2cc(-c3ccc4c(c3)OCO4)nc2s1	FLuc inh 7.94µM, Bst PK mod 8.94, 15-hLO inh inconclusive
O=C(c1ccc2c3c(cccc13)CC2)N1CCN(c2ncccn2)CC1	Bst PK mod 6, ERK AVP block inconclusive

Bioassay records deposited in PubChem BioAssay by National Center for Advancing Translational Sciences (NCATS).
